# From PubChem BioAssay (EPA / NIEHS)
# Inconclusive results are not listed. Active and inactive are the calls of the source. How the source made its calls, unless noted: active means hit-call score of the fitted dose curve at least 0.9, where 1 is the maximum; inconclusive means response in the unintended direction; inactive means score below 0.9.
# Target: human Peroxisome Proliferator-activated Receptor alpha (PPARa), PPARA (gene 5465) (UniProt Q07869)
# Assay: ATG_PPARa_TRANS: Attagene TRANS-FACTORIAL HepG2 Assay for human Peroxisome Proliferator-activated Receptor alpha (PPARa) (AID 2283001);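 on AC50: potency for gain of reporter signal over DMSO so agonist or activator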
# Settings: not given
# How it was run: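 HepG2, transient MRTU transfection, 24 h treatment. RT-PCR → FAM labelling → capillary electrophoresis. Fit vs DMSO, positive direction.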
# human Peroxisome Proliferator-activated Receptor alpha (PPARa), PPARA (gene 5465), sequence (Q07869 whole entry, looked up): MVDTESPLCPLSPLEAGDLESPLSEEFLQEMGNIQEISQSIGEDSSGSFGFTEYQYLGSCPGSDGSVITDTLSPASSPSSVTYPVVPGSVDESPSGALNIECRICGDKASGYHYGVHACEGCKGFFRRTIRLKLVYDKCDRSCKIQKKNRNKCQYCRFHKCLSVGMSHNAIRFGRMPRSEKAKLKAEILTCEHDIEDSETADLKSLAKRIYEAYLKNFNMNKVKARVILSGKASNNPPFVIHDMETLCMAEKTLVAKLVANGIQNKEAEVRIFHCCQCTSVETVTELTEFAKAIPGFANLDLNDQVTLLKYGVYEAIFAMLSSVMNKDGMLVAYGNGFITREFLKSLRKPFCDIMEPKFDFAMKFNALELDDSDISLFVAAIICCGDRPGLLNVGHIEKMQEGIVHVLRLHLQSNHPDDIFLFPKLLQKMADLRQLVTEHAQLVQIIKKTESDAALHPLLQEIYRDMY
Structure (SMILES),outcome,AC50
COCCOC[C@H](CC1(C(=O)NC2CCC(C(=O)O)CC2)CCCC1)C(=O)Oc1ccc2c(c1)CCC2 (stereo not given in full),inactive,
COc1ccc2c(c1)c(CC(=O)O)c(C)n2C(=O)c1ccc(Cl)cc1,inactive,
CCCCCCCCCCCCCO,,24.3 µM (active)
CC=Cc1ccc(O)c(OC)c1,inactive,
CCOc1ccc2c(c1)C(C)=CC(C)(C)N2,inactive,
COc1cc(/C=C/C(=O)CC(=O)/C=C/c2ccc(O)c(OC)c2)ccc1O,inactive,
O=c1[nH]cc(F)c(=O)[nH]1,inactive,
O=C(O)Cc1ccccc1Nc1c(Cl)cccc1Cl,inactive,
CCCCc1ccc2c(n1)[C@@H](c1ccc(OC)cc1C[C@H](C)C(=O)O)[C@H](C(=O)O)[C@H]2c1ccc2c(c1)OCO2,inactive,
Cc1c(C(=O)O)c(O)cc2c1C(=O)c1c(O)c([C@@H]3O[C@H](CO)[C@@H](O)[C@H](O)[C@H]3O)c(O)c(O)c1C2=O,inactive,
CCCCCCCCCCCCCCCC,inactive,
C=CCc1ccc(O)c(OC)c1,inactive,
Cc1cc(NC(=O)C(=O)O)cc(C)c1Oc1ccc(O)c2c1CCC2,inactive,
CC(=O)C(C)=CC1C(C)=CCCC1(C)C (stereo not given),inactive,
FC(F)(F)C(F)(F)C(F)(F)C(F)(F)C(F)(F)C(F)(F)CCI,inactive,

# Target: human Peroxisome Proliferator-activated Receptor delta (PPARd), PPARD (gene 5467) (UniProt Q03181)
# Sequence (Q03181 whole entry, looked up): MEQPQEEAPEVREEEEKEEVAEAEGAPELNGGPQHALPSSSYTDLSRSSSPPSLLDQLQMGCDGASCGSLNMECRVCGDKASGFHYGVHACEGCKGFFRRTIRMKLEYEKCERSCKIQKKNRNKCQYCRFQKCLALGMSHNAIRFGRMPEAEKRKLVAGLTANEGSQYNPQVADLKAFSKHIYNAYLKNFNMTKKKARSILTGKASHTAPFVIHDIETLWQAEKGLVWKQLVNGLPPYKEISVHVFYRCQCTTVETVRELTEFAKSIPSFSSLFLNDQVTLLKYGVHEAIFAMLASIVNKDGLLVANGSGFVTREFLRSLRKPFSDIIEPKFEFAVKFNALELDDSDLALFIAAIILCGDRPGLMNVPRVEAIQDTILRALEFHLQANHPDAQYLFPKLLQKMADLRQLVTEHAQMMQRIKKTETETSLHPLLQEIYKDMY
# Assay: ATG_PPARd_TRANS: Attagene TRANS-FACTORIAL HepG2 Assay for human Peroxisome Proliferator-activated Receptor delta (PPARd) (AID 2283002)
# Settings: not given
# How it was run: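 Fluorescence from capillary electrophoresis of labelled RT-PCR reporter fragments gives the signal; DMSO sets baseline. Cells: HepG2 transiently carrying GAL4-UAS reporter units plus chimeric nuclear receptor-Gal4 proteins, exposed to chemicals for 24 h.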
Structure (SMILES),outcome,AC50
COc1cc(S(=O)(=O)O)c(C)cc1N=Nc1c(O)ccc2cc(S(=O)(=O)O)ccc12,inactive,
COCCOC[C@H](CC1(C(=O)NC2CCC(C(=O)O)CC2)CCCC1)C(=O)Oc1ccc2c(c1)CCC2 (stereo not given in full),inactive,
COc1ccc(S(=O)(=O)N2C(=O)[C@@](c3ccccc3OC)(N3C[C@H](O)C[C@H]3C(=O)N(C)C)c3cc(Cl)ccc32)c(OC)c1,inactive,
COc1ccc2c(c1)c(CC(=O)O)c(C)n2C(=O)c1ccc(Cl)cc1,inactive,
COc1cccc2c1C(=O)c1c(O)c3c(c(O)c1C2=O)C[C@@](O)(C(=O)CO)C[C@@H]3O[C@H]1C[C@H](N)[C@H](O)[C@H](C)O1,inactive,
Cc1ccc(Cl)cc1,inactive,
CCCc1cc(=O)[nH]c(=S)[nH]1,inactive,
Cc1ccc(N(C)C)cc1,inactive,
CCOc1ccc2c(c1)C(C)=CC(C)(C)N2,,170 µM (active)
COc1cc(/C=C/C(=O)CC(=O)/C=C/c2ccc(O)c(OC)c2)ccc1O,inactive,
CNC(=O)[C@H]1O[C@@H](n2cnc3c(NCc4cc(Cl)ccc4OCc4cc(C)no4)ncnc32)[C@H](O)[C@@H]1N,inactive,
O=c1[nH]cc(F)c(=O)[nH]1,inactive,
CC(=O)OC/C=C(\C)CCC=C(C)C,inactive,
Cc1ccccc1Cl,inactive,
Cc1cc(NC(=O)C(=O)O)cc(C)c1Oc1ccc(O)c2c1CCC2,inactive,
CC(=O)C(C)=CC1C(C)=CCCC1(C)C (stereo not given),inactive,
FC(F)(F)C(F)(F)C(F)(F)C(F)(F)C(F)(F)C(F)(F)CCI,inactive,

# Read-out: Intercellular Adhesion Molecule 1 (ICAM1), ICAM1 (gene 3383)
# Assay: BSK_3C_ICAM1: BioMAP Diversity Plus: 3C Assay for Intercellular Adhesion Molecule 1 (ICAM1) Biomarker Activity (AID 2283003; active means hit-call score of the fitted dose curve at least 0.9, where 1 is the maximum; inactive means score below 0.9)
# Settings: primary human endothelial cells (HUVEC); actives raise or lower the signal
# How it was run: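 ELISA readout of ICAM1 in human umbilical vein endothelial cells in the 3C system, taken 24 h post-dose. Gain or loss of signal versus DMSO was fitted in both directions, with SRB total-protein staining run in parallel.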
Structure (SMILES),outcome,AC50
COc1cc(S(=O)(=O)O)c(C)cc1N=Nc1c(O)ccc2cc(S(=O)(=O)O)ccc12,inactive,
COCCOC[C@H](CC1(C(=O)NC2CCC(C(=O)O)CC2)CCCC1)C(=O)Oc1ccc2c(c1)CCC2 (stereo not given in full),inactive,
CN1CCCC1=O,inactive,
COc1ccc(S(=O)(=O)N2C(=O)[C@@](c3ccccc3OC)(N3C[C@H](O)C[C@H]3C(=O)N(C)C)c3cc(Cl)ccc32)c(OC)c1,inactive,
CCOC(=O)CCC(=O)OCC,inactive,
COc1ccc2c(c1)c(CC(=O)O)c(C)n2C(=O)c1ccc(Cl)cc1,inactive,
NS(=O)(=O)c1cc2c(cc1Cl)NCNS2(=O)=O,inactive,
CCCCCCCCCCCCCO,,37.5 µM (active)
CC=Cc1ccc(O)c(OC)c1,inactive,
Cc1ccc(Cl)cc1,inactive,
CCCc1cc(=O)[nH]c(=S)[nH]1,inactive,
Cc1ccc(N(C)C)cc1,inactive,
CCOc1ccc2c(c1)C(C)=CC(C)(C)N2,inactive,
CC1=C(/C=C/C(C)=C/C=C/C(C)=C/CO)C(C)(C)CCC1,inactive,
NCCO,inactive,
CNC(=O)[C@H]1O[C@@H](n2cnc3c(NCc4cc(Cl)ccc4OCc4cc(C)no4)ncnc32)[C@H](O)[C@@H]1N,inactive,
O=c1[nH]cc(F)c(=O)[nH]1,inactive,
O=C(O)Cc1ccccc1Nc1c(Cl)cccc1Cl,inactive,
CCCCc1ccc2c(n1)[C@@H](c1ccc(OC)cc1C[C@H](C)C(=O)O)[C@H](C(=O)O)[C@H]2c1ccc2c(c1)OCO2,inactive,
CC(=O)OCCOCCOCCOC(C)=O,inactive,
Cc1c(C(=O)O)c(O)cc2c1C(=O)c1c(O)c([C@@H]3O[C@H](CO)[C@@H](O)[C@H](O)[C@H]3O)c(O)c(O)c1C2=O,inactive,
CC(=O)OC/C=C(\C)CCC=C(C)C,inactive,
CCCCCCCCCCCCCCCC,inactive,
Cc1ccccc1Cl,inactive,
C=CCc1ccc(O)c(OC)c1,inactive,
Cc1cc(NC(=O)C(=O)O)cc(C)c1Oc1ccc(O)c2c1CCC2,inactive,
CC(=O)C(C)=CC1C(C)=CCCC1(C)C (stereo not given),inactive,
FC(F)(F)C(F)(F)C(F)(F)C(F)(F)C(F)(F)C(F)(F)CCI,inactive,
